# Reference: PubChem BioAssay AID1259374 (The Scripps Research Institute Molecular Screening Center, 2018)
# About 5,900 (0.91%) of roughly 650,000 compounds were called active. This excerpt belongs to a sample that is enriched for actives. Values without a mark were called inactive. Cut-off read from the data, not from the text of the source: active = inhibition above about 50%; inactive = the rest.
# Target: Microphthalmia-associated transcription factor (Homo sapiens) (UniProt O75030)
# Experiment: MITF inhibitors, primary screen, biochemical, AlphaScreen, human (AID 1259374);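 note: 0% = vehicle wells with protein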
# Conditions: AlphaScreen MITF homodimerization, bead proximity signal; at 2.6 µM; stronger effect = higher value
# Microphthalmia-associated transcription factor (Homo sapiens), sequence (O75030 whole entry, looked up): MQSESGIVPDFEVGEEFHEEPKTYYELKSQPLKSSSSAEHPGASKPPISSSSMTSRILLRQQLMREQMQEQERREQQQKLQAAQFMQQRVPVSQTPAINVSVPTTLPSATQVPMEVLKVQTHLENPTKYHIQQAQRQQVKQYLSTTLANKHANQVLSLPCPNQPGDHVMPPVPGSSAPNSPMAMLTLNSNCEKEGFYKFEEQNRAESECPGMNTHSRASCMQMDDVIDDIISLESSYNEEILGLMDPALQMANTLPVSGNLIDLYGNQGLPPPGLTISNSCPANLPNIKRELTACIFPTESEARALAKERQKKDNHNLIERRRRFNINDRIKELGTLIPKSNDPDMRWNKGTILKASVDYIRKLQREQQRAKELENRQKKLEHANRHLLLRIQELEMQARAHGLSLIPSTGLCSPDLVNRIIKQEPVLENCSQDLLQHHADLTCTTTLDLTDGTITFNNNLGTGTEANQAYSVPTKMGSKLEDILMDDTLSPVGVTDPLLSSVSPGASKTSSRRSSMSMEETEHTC
row,Structure (SMILES),inhibition
1,c1ccc(-c2ccnc3nc4ccccc4n23)cc1,7.67%
2,CCOC(=O)C1=C(N)OC2=C(C(=O)CCC2)C12C(=O)Nc1ccc(Br)cc12 (stereo not given),-1.67%
3,O=C1NC(=S)NC(=O)C1=Cc1ccc(OCc2ccccc2)c(C(=O)O)c1,18.7%
4,CCN1CCN(Cc2ccc(F)cc2F)CC1,1.97%
5,COc1cc(CN2CCN(c3ccccc3)CC2)cc(OC)c1,5.15%
6,CCOC(=O)C1C2NC(=S)N(c3ccc(F)cc3)C1(C)Oc1c(OCC)cccc12 (stereo not given),55.5% (active)
7,CSc1ccccc1NC(=O)CN(C)CC(=O)Nc1ccc(C#N)c(Cl)c1,82.2% (active)
8,CC(Cc1cccc(C(F)(F)F)c1)N1CCOCC1 (stereo not given),12.7%
9,Cc1cccc(OCC(=O)N2CCN(Cc3ccccc3)CC2)c1C,13%
10,CC(c1ccccc1F)n1cc(C(=O)NC2CC2)nn1 (stereo not given),-9.15%
11,CN1CCN(c2cc3[nH]c(=S)[nH]c3cc2F)CC1,-8%
12,Cc1ccc(CN2CCN(C(=O)COc3cccc(C)c3)CC2)cc1,43.5%
13,N#Cc1ccc(NC(=O)COc2cc(F)ccc2[N+](=O)[O-])cc1Cl,10.7%
14,O=[N+]([O-])c1ccccc1C[N+]12CCC(CC1)C(O)C2 (stereo not given),8.77%
15,COc1cc(CN2CCN(C)CC2)ccc1O,41.2%
16,CCOC(=O)C1C2NC(=S)N(CC)C1(C)Oc1ccc(Cl)cc12 (stereo not given),65.6% (active)
17,Cc1ccc(CN2CCN(Cc3ccccc3[N+](=O)[O-])CC2)cc1,59.3% (active)
18,C(#CC1CC1)CN(C1CCCCC1)C1CCCCC1,83.7% (active)
19,O=C(COc1ccccc1)N1CCN(Cc2cccc(Oc3ccccc3)c2)CC1,32.3%
20,COc1cccc(CN2CCN(Cc3ccccc3OC)CC2)c1,7.82%
21,Cc1ccc(C(O)(C(=O)NNc2cc(Cl)ccc2Cl)c2ccc(C)cc2)cc1,8.08%
22,C=CCN1C(=O)NC(=O)/C(=C/c2ccc3c(c2)OCO3)C1=O,11.9%
23,O=[N+]([O-])c1ccc(O)c(CN2CCN(c3ccccc3)CC2)c1,9.43%

row,Structure (SMILES),inhibition
1,COc1ccccc1N1C(=O)NC(=O)/C(=C\c2ccc(Cl)cc2Cl)C1=O,-0.45%
2,Cc1ccccc1N1C(=O)NC(=O)/C(=C\c2cc(C)n(-c3ccccc3C(=O)O)c2C)C1=O,15.6%
3,CC(Cc1ccccc1)NC(=O)/C=C/c1ccco1 (stereo not given),7.08%
4,CCN1CCc2nc3ccccc3c(C(=O)O)c2C1,61.5% (active)
5,O=C1NC(=S)NC(=O)C1=Cc1ccc(-c2ccccc2)o1,31.6%
6,CCN1CCN(Cc2ccc(C(=O)OC)cc2)CC1,-13.2%
7,CCOC(=O)C1C2NC(=S)NC1(C)Oc1c(OCC)cccc12 (stereo not given),-1.57%
8,O=C1CN=C(c2ccc(Br)cc2)c2cc(Br)ccc2N1,-2.48%
9,CN(CC#CC1CC2CCC1C2)C1CCCCC1 (stereo not given),-0.53%
10,CCC(C)N1CCN(Cc2cccc(OC)c2)CC1 (stereo not given),63.5% (active)
11,O=C1NC(=S)N(Cc2ccco2)C(=O)/C1=C\c1ccc(-c2ccc([N+](=O)[O-])cc2)o1,89.9% (active)
12,CC[C@@H](C)C(=O)O[C@H]1[C@H](O)[C@H]2[C@@H](CN3C[C@@H](C)CC[C@H]3[C@@]2(C)O)[C@@H]2C[C@]34O[C@]5(O)[C@@H](OC(=O)C(C)(O)C(C)O)CC[C@@]3(C)[C@@H]5[C@@H](OC(C)=O)[C@@H](OC(C)=O)[C@H]4[C@@]21O (stereo not given in full),23.5%
13,COc1ccc(CN2CCN(c3ccccc3F)CC2)c(O)c1,21.3%
14,CS(=O)(=O)c1ccc(CC(=O)N2CCN(C(c3ccccc3)c3ccccc3)CC2)cc1,7.6%
15,COc1ccc(CN2CCN(C(C)C)CC2)c(OC)c1OC,68.1% (active)
16,Cc1cc(/C=C2/C(=O)NC(=O)N(Cc3ccco3)C2=O)c(C)n1-c1ccc(C(=O)O)cc1,80.4% (active)
17,O=[N+]([O-])c1ccc(CNCCc2c[nH]c3ccccc23)cc1,25.3%
18,Cc1ccccc1OCC(=O)N1CCN(CCNC(=O)c2ccc3c(c2)OCO3)CC1,-3.05%
19,CCOC(=O)C1=C(N)Oc2cc(C)n(CC)c(=O)c2C12C(=O)N(CC(C)C)c1ccccc12 (stereo not given),4.18%
20,CCc1nc2ccccc2c(=O)n1-c1ccccc1,10.7%
21,CCC(CC)N1CCN(Cc2ccc(F)cc2)CC1,70.5% (active)
22,COc1cccc(-n2c(/C=C/c3cccnc3)nc3ccccc3c2=O)c1,-8.02%
23,COc1cccc(CN2CCN(C(=O)COc3ccccc3)CC2)c1OC,43.9%

row,Structure (SMILES),inhibition
1,COc1ccccc1CN1CCN(c2ccc(F)cc2)CC1,19.3%
2,c1cncc(CNCCc2c[nH]c3ccccc23)c1,84% (active)
3,Cc1cc(C=C2C(=O)NC(=S)NC2=O)c(C)n1-c1ccccc1C(F)(F)F,8.02%
4,Fc1ccccc1CN1CCN(Cc2ccccc2F)CC1,75.5% (active)
5,N#CC1=C(N)Oc2c(c(=O)oc3ccccc23)C1c1ccc(OC(F)(F)F)cc1 (stereo not given),2.42%
6,COc1ccccc1CN1CCN(Cc2ccc(Br)cc2)CC1,77.5% (active)
7,CCCC1=C(C(=O)OC)C2(C(=O)Nc3ccccc32)C(C(=O)OCC)=C(N)O1 (stereo not given),12%
8,COc1ccc(CN2CCN(c3ccccc3F)CC2)c(OC)c1,14%
9,CCC(C)N1CCN(Cc2ccc(SC)cc2)CC1 (stereo not given),65.1% (active)
10,CCNC(=S)N1CC2CC(C1)c1cccc(=O)n1C2 (stereo not given),-9.28%
11,FC1CC2C(Cl)C1NC2(C(F)(F)F)C(F)(F)F (stereo not given),-5.25%
12,OC(CNC1CN2CCC1CC2)COc1cccc2ccccc12 (stereo not given),18.3%
13,Cc1nn(CC(=O)N2CCC3(CC2)OCCO3)c(=O)c2cccn12,-10.4%
14,COc1cccc(CN2CCN(Cc3ccccc3F)CC2)c1,75.4% (active)
15,CSCCC(NC(=O)c1ccco1)C(=O)OCC(=O)Nc1ccc(C#N)c(Cl)c1 (stereo not given),4.56%
16,N#CC1=C(N)Oc2c(c(=O)oc3ccccc23)C1c1ccc([N+](=O)[O-])s1 (stereo not given),2.54%
17,CCN1CCN(Cc2ccc3ccccc3c2)CC1,3.25%
18,COc1ccc(CN2CCN(CCO)CC2)c(OC)c1OC,-8.5%
19,COc1ccc(CN2CCN(Cc3ccccc3)CC2)cc1C,50.8% (active)
20,Cc1cccc(-n2c(CN3C(=O)c4ccccc4C3=O)nc3ccccc3c2=O)c1,8.78%
21,CN1CN/C(=N\[N+](=O)[O-])N(Cc2ccco2)C1,-9.51%
22,CN1C(=O)C(=Cc2cn(CC(=O)NCc3ccco3)c3ccccc23)C(=O)N(C)C1=O,0.24%
23,CCC(=O)c1ccc(N2CCN(C)CC2)c(F)c1,-2.65%

row,Structure (SMILES),inhibition
1,COc1ccc(CN2CCN(C(C)C)CC2)cc1,57% (active)
2,COC(NC(=O)c1ccco1)C(Cl)(Cl)Cl (stereo not given),17.3%
3,COc1ccc(CN2CCN(c3ccc(C(C)=O)cc3)CC2)cc1,18.3%
4,Fc1ccc(N2CCN(Cc3ccccc3F)CC2)cc1,12.7%
5,Cn1ccnc1C1(O)CC2CCC(C1)N2CC(=O)N1CCc2ccccc2C1 (stereo not given),9.08%
6,COc1ccc(Cl)cc1C(=O)C1CCCN(Cc2ncc[nH]2)C1 (stereo not given),7.6%
7,Cc1cc(C=O)c(C)n1Cc1ccco1,3.63%
8,O=C(CN1CCCC1)c1ccccc1Br,-5.43%
9,CC(C)N1CCN(Cc2ccccc2)CC1,41%
10,Cn1c(SCCOC(N)=O)nnc1-c1ccc([N+](=O)[O-])cc1,5.78%
11,CCCC1(CCC)C(=O)NC(=Nc2ccc(OC)cc2)NC1=O,-6.47%
12,CCOC(=O)C1C2NC(=S)NC1(C)Oc1cc(OC)ccc12 (stereo not given),13.6%
13,CCOC(=O)C1=C(c2ccccc2)OC(N)=C(C#N)C12C(=O)Nc1ccc(Br)cc12 (stereo not given),2.49%
14,CS(=O)(=O)Nc1ccc(C#N)c(Cl)c1,-2.59%
15,COc1ccccc1N1CCN(Cc2cccc(O)c2)CC1,24.7%
16,CC(C)CCn1c(=O)c(C(=O)Nc2nc3ccc(F)cc3s2)c(O)c2ccccc21,9.2%
17,Fc1ccc(CN2CCN(c3ccccc3)CC2)cc1F,40.2%
18,COc1cc(CN2CCN(Cc3ccccc3)CC2)cc(I)c1O,-2.51%
19,O=[N+]([O-])c1ccc(N2CCc3ccccc3C2)c2ccncc12,5.66%
20,CCOC(=O)C1C2NC(=S)N(c3ccc(Cl)cc3)C1(C)Oc1ccccc12 (stereo not given),10.8%
21,CN1CCC(N(C)c2ncnc3scc(-c4ccc(Cl)cc4)c23)CC1,51.4% (active)
22,COc1ccccc1CN1CCN(C(=O)Cc2ccccc2)CC1,57.1% (active)
23,C=CCN1C(=O)/C(=C\c2cccn2-c2cccc([N+](=O)[O-])c2)C(=O)NC1=S,44.6%

row,Structure (SMILES),inhibition
1,CCn1c(C(=O)O)c(CC(=O)N2CCN(Cc3ccccc3)CC2)c2ccccc21,3.77%
2,CC1CCCC(C)N1C(=O)CN1C2CCC1CC(O)(c1ccccn1)C2 (stereo not given),54.9% (active)
3,COc1ccc(NC(=O)CN(C)CC(=O)Nc2ccc(C#N)c(Cl)c2)cc1,7.15%
4,CCOC(=O)C1C2NC(=S)N(c3ccc(CC)cc3)C1(C)Oc1c(OC)cccc12 (stereo not given),39.5%
5,c1cc2c(cc1NC1=NCCCS1)OCCO2,2.15%
6,C=CCN1C(=O)NC(=O)/C(=C/c2ccc(O)c(OC)c2)C1=O,-1.51%
7,O=[N+]([O-])c1ccccc1CN1CCN(Cc2cccc(F)c2)CC1,51.4% (active)
8,O=C(CN1C2CCC1CC(O)(c1ccccn1)C2)N1c2ccccc2Sc2ccccc21 (stereo not given),44.9%
9,COc1cc(NC(=O)CCc2nc(C3=CCN(C)CC3)no2)cc(OC)c1OC,51.6% (active)
10,CCCCn1c(C)c(C(=O)OCC)c2cc(OC(=O)COc3ccccc3)c3ccccc3c21,-5.32%
11,COc1ccccc1CCNCc1ccc(C)cc1,24.2%
12,CN1CCN(Cc2ccc(F)cc2)CC1CCO (stereo not given),-5.75%
13,Fc1cccc(Cl)c1CNC1CN2CCC1CC2 (stereo not given),2.47%
14,CCn1c(=O)n(CC2CS2)c2ccccc21 (stereo not given),-0.54%
15,Cc1cnc2nc3c(cc2c1)CN(Cc1cccnc1)CC3,-8.7%
16,CCCN1CCN(C(=O)Cc2nc(-c3ccc(OC)cc3)no2)CC1,1.81%
17,CC(C)CN(Cc1c(O)ccc2c(=O)c(-c3ccccc3)coc12)CC(C)C,-5.09%
18,Cc1nc2ccccc2c(=O)n1-c1cccc(Cl)c1,22.4%
19,CC(C)(CNc1ccc([N+](=O)[O-])c2cccnc12)CNS(=O)(=O)c1ccc(Cl)cc1,0.37%
20,CC12CCC(=O)C=C1CC[C@@H]1[C@@H]2CCC2(C)[C@@H](O)CC[C@@H]12 (stereo not given in full),3.34%
21,Clc1ccc(CN2CCN(Cc3ccc(Cl)cc3)CC2)cc1,31.9%
22,O=[N+]([O-])c1ccc(N2CCCCC2)c2cccnc12,27.4%
23,COc1ccc(CNCCc2c[nH]c3ccccc23)cc1OC,13.6%
